Hits are enriched below; roughly 2.9% of the tested compounds scored in any of these assays.
LDHA block: blocks human lactate dehydrogenase A; 0.15% of 480,000 active; purified LDHA, NADH/diaphorase-resazurin fluorescence; active compounds read low; activity change, % (values are at about 110 or 230 µM); in the data active = activity change below about -30%; inconclusive = mostly about -25% to -30%;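 also: plate controls were DMSO wells for no effect and wells without enzyme for full effect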
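Enzyme activity of human lactate dehydrogenase 5 (2 nM; 0.06 mM NADH, 0.2 mM pyruvate, 5 min, RT) is measured via a resazurin/diaphorase fluorescence readout of residual NADH.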
GLP1R inv ag: GLP-1 receptor (human) inverse agonism. 1.6% of 410,000 active. HEK293 GLP-1R CRE-luciferase, luminescence, 24 h; GLP-1R form is constitutively active. Potency, µM (series often up to 38.3 µM), without a hit: at the highest dose activity change, negative = inhibition, usual class: inhibitors. P43220; also: potency is read from the fitted curve at half-maximal effect; % is scaled to controls: 0 for no effect and ±100 for the full control effect; nearly all actives have a fitted effect of over 55% in size
Target sequence (P43220 whole entry, looked up): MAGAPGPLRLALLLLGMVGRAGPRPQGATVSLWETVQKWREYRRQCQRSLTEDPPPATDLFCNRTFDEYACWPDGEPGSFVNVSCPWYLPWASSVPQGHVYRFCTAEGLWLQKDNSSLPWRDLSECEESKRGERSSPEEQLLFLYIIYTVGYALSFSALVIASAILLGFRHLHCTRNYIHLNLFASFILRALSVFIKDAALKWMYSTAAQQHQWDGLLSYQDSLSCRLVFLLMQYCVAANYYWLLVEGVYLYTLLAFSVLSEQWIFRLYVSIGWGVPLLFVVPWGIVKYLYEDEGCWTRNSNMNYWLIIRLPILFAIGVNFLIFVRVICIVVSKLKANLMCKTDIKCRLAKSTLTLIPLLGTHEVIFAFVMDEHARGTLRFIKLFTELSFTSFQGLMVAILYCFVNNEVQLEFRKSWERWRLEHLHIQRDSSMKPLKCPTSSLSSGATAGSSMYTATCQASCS
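Cells are plated, allowed 12 hours at 37 deg C, then treated with compounds for 24 hr before luciferase detection reagent is added and luminescence is read after 12 min at room temperature. The HEK293 line carries constitutively active GLP-1R with a cAMP-responsive reporter.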
GLP-1R agonist: agonists of human GLP-1 receptor; Potency, µM (doses to about 45.6 µM), for the others: at the top dose activation, most hits filed as activators; HEK293 GLP-1R CRE-luciferase, luminescence, 4-6 h; cells express a hypersensitive GLP-1R form; 0.007% of 380,000 active; P43220; AID 624172; also: potency is read from the fitted curve at half-maximal effect; % of control where 0% means no effect
p53 reactivation: re-activators of mutant p53; H1299 p53-A138V BP100-luciferase reporter, luminescence, 24 h; Potency, µM (highest dose often 92.2 µM), for inactives: at the highest dose activity change, positive = activation, actives largely listed as activators; 0.063% of 320,000 active; AID 504706; also: potency is read from the fitted curve at half-maximal effect; % of control where 0% means no effect; nearly all actives have a fitted effect of over 45% in size
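p53-null H1299 cells stably carrying temperature-sensitive p53-A138V and a BP100-luciferase reporter were pinned with compounds (4-point, 1:5 series) and held 24 hrs at 37 deg C. Luminescence was read 10 min after detection reagent.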
HEK293 tox: cytotoxicity counter-screen for GLP-1 receptor inverse agonists. HEK293 cAMP-luciferase reporter cells, luminescence, 24 h. Potency, µM (titrated, usually from 38.3 µM), inactives show at the top dose activity change, negative = inhibition, most hits filed as inhibitors. 0.13% of 410,000 active. AID 624418;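 also: loss of luciferase light is scored as toxicity; potency is read from the fitted curve at half-maximal effect; % is scaled to controls: 0 for no effect and ±100 for the full control effect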
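Luminescence readout: signal drop marks cytotoxicity. Plated cells grew 12 h at 37 °C, 5% CO2, received 23 nL compound for 24 h, then got luciferase reagent, read after 12 min at RT.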
ClpP mod: qHTS Assay for Activators of ClpP; ATP-dependent Clp protease proteolytic subunit (Bacillus subtilis (strain 168)), P80244; purified B. subtilis ClpP, FRET peptide cleavage, 20 min; Potency, µM (highest dose often 57.5 µM), for the others: at the highest dose activity change, negative = active; 1.9% of 340,000 active; AID 651965, 2013; active = well fitted falling curve with a large enough effect; inconclusive = small, poorly fitted or top-dose-only effect; inactive = no such curve, though single readings can be large or run the other way; also: potency is read from the fitted curve at half-maximal effect; the source files actives as falling curves though it sought activators and does not explain the sign; nearly all actives have a fitted effect of over 65% in size
Target sequence (P80244 whole entry, looked up): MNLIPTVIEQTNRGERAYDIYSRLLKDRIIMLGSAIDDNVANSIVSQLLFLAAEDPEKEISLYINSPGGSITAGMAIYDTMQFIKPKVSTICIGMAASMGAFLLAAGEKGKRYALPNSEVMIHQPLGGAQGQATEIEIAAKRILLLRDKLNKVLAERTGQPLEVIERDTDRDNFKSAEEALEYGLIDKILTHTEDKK
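Buffer: 100 mM Tris/HCl pH8, 100 mM KCl, 0.05% low protease BSA, 2.5% glycerol, 0.01% Tween-20. ClpP 10 microg/mL final; 20 min RT; delta FRET normalized to ADEP and DMSO controls.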
Numbers without * were called inactive; ? = inconclusive; . = not tested or not shown. Unless noted, calls follow the shape of the dose curve; as a rule, active = well fitted curve in the direction sought with a large enough effect; inconclusive = small, poorly fitted or top-dose-only effect, or another doubt; inactive = no such curve, though single readings can be large; an effect the other way counts as inactive or inconclusive.

SMILES	LDHA block	GLP1R inv ag	GLP-1R agonist	p53 reactivation	HEK293 tox	ClpP mod
Cc1ccc(C(C)C)cc1-n1nnc(-c2cccc(Cc3ccc4ccccc4c3)c2)c1C(C)O (configuration not stated)	1	3.5µM*	-1%	.	0%	-6%
OCCn1c(-c2ccc(F)cc2)csc1=Nc1ccccc1	-3	?	2%	28%	-6%	1%
CCN(CC)CCNC(=O)c1ccc(Cl)c(S(=O)(=O)N2CCCCCC2)c1	0	2.5µM*	-4%	1%	-29%	1%
CCCOc1ccccc1C1C(C(=O)Nc2ccccc2)=C(C)Nc2nnnn21 (configuration not stated)	-5	8.9µM*	.	.	?	-3%
CN1CCCC(C)(C(=O)Nc2cccc(Oc3ccccc3)c2)C1 (configuration not stated)	-5	13µM*	3%	.	12%	-3%
CNC(=O)C(N)CSC(C)C1=C(C)c2cc3[n-]c(cc4nc(cc5[n-]c(cc1n2)c(C)c5CCC(=O)O)C(CCC(=O)O)=C4C)c(C)c3C(C)SCC(N)C(=O)NC.[Fe+2] (configuration not stated)	.	.	-4%	.	.	.
CC1CN(c2nnnn2-c2ccccc2)CC(C)O1 (configuration not stated)	-6	4%	14%	-1%	-28%	-6%
CCCc1nc(N2CCN(CC(=O)N3CCOCC3)CC2)c(C#N)c2c1CCC2	-23	.	.	.	.	.
CCOc1ccc(/C=C/C(=O)c2cc(Br)ccc(=O)c2O)cc1	3	?	-5%	-3%	?	1%
CC1CCc2c(C(=O)OCC(=O)Nc3cccc(S(=O)(=O)N4CCCCCC4)c3)csc2C1 (configuration not stated)	-10	2.5µM*	-3%	-12%	-2%	-1%
CCCN(CC(=O)Nc1ccccc1C)C(=O)c1ccc(N2CCCC2=O)cc1	0	-7%	-1%	8%	-6%	1%
CCN(CC)S(=O)(=O)c1cccc(NC(=O)CCNC(=O)NC23CC4CC(CC(C4)C2)C3)c1	0	10µM*	3%	3%	11%	0%
O=c1[nH]c2cc3c(cc2cc1CN(Cc1ccc2c(c1)OCO2)Cc1nnnn1CC1CCCO1)OCO3 (configuration not stated)	14	80%	18%	-6%	17%	16µM*
N=c1c(S(=O)(=O)c2ccc(Br)cc2)cc2c(=O)n3ccccc3nc2n1C1CCCCC1	-3	91%	0%	1%	-14%	-4%
O=C(COc1ccccc1Cl)NCCNC(=O)c1cnccn1	-6	3%	12%	2%	4%	.
COc1ccc(CN(C)C(c2ccccc2)c2nnnn2-c2ccccc2C)c(OC)c1C (configuration not stated)	-4	10µM*	2%	-7%	1%	-1%
O=C(O)c1ccccc1N/N=C\c1ccnc2ccccc12	?	4.5µM*	-40%	1%	54%	-1%
O=C(O)C(C(=O)/C=C/c1ccc(Cl)cc1)=C1SCCS1	-2	.	.	.	.	.
COc1ccc(OCC(=O)OCC(=O)NCc2ccco2)cc1	-1	9%	2%	1%	1%	28µM*
Cc1ccc(C)c(S(=O)(=O)NCC(c2ccco2)N2CCc3ccccc3C2)c1 (configuration not stated)	-2	11µM*	10%	5%	-14%	.
Clc1ccc2oc(-c3ccccn3)nc2c1	-6	2%	-1%	?	-9%	16µM*
COCCCNC(=O)c1nn(-c2ccc(C)cc2)nc1CO	-10	-1%	.	.	1%	14µM*
CCCc1cc(=O)n2[nH]c(-c3ccccc3)cc2n1	-3	3%	-28%	?	-11%	22µM*
CCCCOC(=O)Nc1ccc(N2CCCCC2)cc1	5	?	4%	5%	11%	-6%
COc1cc2c(=O)n(Cc3ccccc3)c(=O)n(CC(=O)NCc3ccco3)c2cc1OC	-6	-1%	-7%	-3%	4%	16µM*
SMILES	LDHA block	GLP1R inv ag	GLP-1R agonist	p53 reactivation	HEK293 tox	ClpP mod
CCCCN(CC)CCNC(=O)c1cn(-c2ccc(Cl)cc2)c(=O)c2ccccc12	-7	10µM*	7%	6%	-29%	.
CC(C)(C)c1ccc(C(=O)CCC(=O)NCc2ccccc2)cc1	-2	7.9µM*	15%	3%	-20%	-1%
Cc1cc(N)n2nc(-c3ccccc3)cc2n1	-1	?	-2%	?	9%	28µM*
COc1ccc(CN2CCN(Cc3c[nH]c4ccccc34)CC2)cc1OC	-32*	-11%	18%	.	3%	0%
Cc1oc(-c2cccs2)nc1C(=O)N1CCCC1C1CCCCC1 (configuration not stated)	-10	.	.	.	.	.
Nc1ccccc1C(=O)NCc1cccnc1	1	.	.	.	.	.
CCOc1ccc(NC(=O)c2oc3ccccc3c2NC(=O)COc2cccc(OC)c2)cc1	3	-1%	2%	.	4%	33%
C=CCNC(=O)c1onc(CSc2cccc(Cl)c2)c1C(=O)O	-3	?	-5%	-1%	0%	2%
CN1CCC(C2(O)c3ccccc3CCc3ccccc32)CC1	6	?	-5%	25%	-1%	1%
O=C(NN=C1CCCC1)c1ccn[nH]1	0	8%	4%	?	8%	-3%
Cc1c(NC(=O)c2cccc(-c3cc4ccccc4oc3=O)c2)cccc1-c1nc2ncccc2o1	-2	15%	-2%	24%	-23%	22µM*
COC(=O)c1cc(Cl)cc2c(C)c(C3(O)CCCCC3)[nH]c12	8	7.1µM*	16%	16%	8%	-23%
COc1ccc(C(=O)Nc2ccc(NC(=O)c3ccccc3OC)nc2)cc1	-7	23%	11%	-9%	7%	.
CCSC1=N/C(=C\c2ccc(SC)cc2)C(=O)S1	2	.	.	.	.	.
CCc1ccc(-c2cc(C(=O)N3N=C(C(F)F)CC3(O)C(F)F)c3ccccc3n2)cc1 (configuration not stated)	3	-22%	1%	?	?	22µM*
c1ccc(C2COC(c3cccs3)=N2)cc1 (configuration not stated)	-4	0%	?	38%	5%	-4%
O=C(N[C@@H]1CC[C@H](CCn2cc(-c3ccccn3)nn2)O[C@@H]1CO)c1ccncc1	-1	8%	.	.	-1%	-1%
CC(=O)N1CCC2(CC1)C/C(=N\NC(=S)Nc1ccccc1F)c1cc(O)ccc1O2	-4	?	9%	-1%	?	25µM*
CC(=O)C1=C(c2ccc(Br)cc2)C(=O)c2ccccc2C1=O	33	?	-32%	-23%	3.5µM*	-1%
CN1C(=O)c2ccc(NC(=O)CSc3ccccc3)cc2C1=O	-9	7%	7%	17%	5%	1%
c1ccc(Cn2nnnc2C(c2cccs2)N2CCCCCC2)cc1 (configuration not stated)	-7	?	3%	-1%	0%	0%

Screening results (PubChem BioAssay)
